{"source": "PubChem BioAssay AID624483", "about": "(NMMLSC, 2012)", "note": "Hit rate of the full screen: of about 360,000 compounds, about 11,000 (3.1%) were called active. About 2% were inconclusive and are not listed. What follows is part of a selection rich in actives, with near analogues and random picks from the rest. A number with no mark means an inactive call. Cut-off read from the data, not from the text of the source: active = fluorescence intensity above about 16000; inconclusive = no clear call, values can overlap the other calls; inactive = below that.", "data": [{"assay": "counter-screen for toxin protease inhibitors: compound fluorescence, primary screen, artefact control for toxin protease inhibitor project, biochemical, multiplex microsphere, HTS (AID 624483)", "settings": "compound autofluorescence counterscreen, microsphere flow cytometry; hits give high values", "values": [{"smiles": "COc1ccc2c(c1)C(C)=CC(C)(C)N2C(=O)Nc1ccccc1", "fluorescence intensity": 2880}, {"smiles": "C[C@@H]1CN([C@@H](C)CO)C(=O)c2c(c3ccccc3n2C)-c2ccccc2CO[C@H]1CN(C)C(=O)C1CC1", "fluorescence intensity": 3570}, {"smiles": "O=C(Nc1ccccn1)C1CCN(S(=O)(=O)c2ccc3c(c2)OCCO3)CC1", "fluorescence intensity": 4090}, {"smiles": "C/C(=N/OC(=O)c1c(-c2c(F)cccc2Cl)noc1C)c1cnccn1", "fluorescence intensity": 3970}, {"smiles": "Cc1ccc(-c2csc3nnc(SCC(=O)NCc4ccco4)n23)cc1", "fluorescence intensity": "16800 (active)"}, {"smiles": "COc1ccccc1N1CCN(Cc2cc(OC)c3c(c2)OCO3)CC1", "fluorescence intensity": 3350}, {"smiles": "Cc1ccc(NC2CCCN(C(=O)CCc3cn[nH]c3)C2)cc1C", "note": "(stereo unspecified)", "fluorescence intensity": 4290}, {"smiles": "COc1ccc(C(=O)Cn2nnc(-c3ccc(N4CCOCC4)cc3)n2)cc1OC", "fluorescence intensity": "24200 (active)"}, {"smiles": "CCOC(=O)c1c(CN(C)C)n(-c2ccccc2)c2cc(Br)c(O)cc12", "fluorescence intensity": 5060}, {"smiles": "CC(=O)Nc1cccc(-c2cc3nc(NCc4cccnc4)n(C)c(=O)c3s2)c1", "fluorescence intensity": 3710}, {"smiles": "CC(=O)Nc1ccc(SCC(=O)NC(=O)c2ccc(Cl)cc2)cc1", "fluorescence intensity": 3220}, {"smiles": "CSc1ccc(CN2CCC2(C)C(=O)NCc2ccccc2Br)cc1", "note": "(stereo unspecified)", "fluorescence intensity": 3880}, {"smiles": "O=C(NCc1cccc(C(F)(F)F)c1)c1ccc2sc(COCCO)nc2c1", "fluorescence intensity": 3760}, {"smiles": "Cc1ccn(CC(=O)N2N=C(C(F)F)CC2(O)C(F)F)n1", "note": "(stereo unspecified)", "fluorescence intensity": 2400}, {"smiles": "CC(=O)Nc1ccc(S(=O)(=O)N2CCC(NC(=O)c3ccccc3)CC2)cc1", "fluorescence intensity": 3580}, {"smiles": "COCCNc1nc(NCc2ccc(NC(C)=O)cc2)c2sccc2n1", "fluorescence intensity": 3410}, {"smiles": "NC(=O)CSc1nnc(NC(=O)c2ccc(Br)o2)s1", "fluorescence intensity": 5930}, {"smiles": "Cn1nc(C(F)(F)F)c(C(=O)Nc2cccc(C(F)(F)F)c2)c1SCc1ccc(Cl)cc1", "fluorescence intensity": "18600 (active)"}, {"smiles": "O=C(c1cc2ccccc2o1)N1CCN(S(=O)(=O)c2ccc(Cl)s2)CC1", "fluorescence intensity": 3540}, {"smiles": "COc1ccc(CCn2c(O)c(C=NC3CC3)c(=O)[nH]c2=O)cc1OC", "fluorescence intensity": 3180}, {"smiles": "CN1CCN(c2ccncc2S(=O)(=O)N2CCCC2)CC1", "fluorescence intensity": 3800}, {"smiles": "COc1ccc(C)cc1S(=O)(=O)N(CC(=O)Nc1cccc([N+](=O)[O-])c1)c1ccc(C)cc1", "fluorescence intensity": 2390}, {"smiles": "CS(=O)(=O)Nc1cccc(C2=NN(S(=O)(=O)c3ccccc3)C(c3cccs3)C2)c1", "note": "(stereo unspecified)", "fluorescence intensity": 8170}, {"smiles": "COc1ccc(C2OCC3(CO2)SC(=O)NC3=O)cc1OC", "note": "(stereo unspecified)", "fluorescence intensity": 2510}, {"smiles": "Cc1ccc(S(=O)(=O)N2CCC(=O)N([C@H](COCc3ccccc3)Cc3ccccc3)CC2)cc1", "fluorescence intensity": 4440}, {"smiles": "O=C(OCc1cn(-c2ccc(Cl)c(Cl)c2)nn1)c1ccccc1Cl", "fluorescence intensity": "23100 (active)"}, {"smiles": "CC(=O)/C(=N\\Nc1ccc(Cl)cc1Cl)Sc1cccc2cccnc12", "fluorescence intensity": 7970}, {"smiles": "CC1(C(=O)NCc2ccc3c(c2)OCO3)CCN1C(=O)Cc1cccc2ccccc12", "note": "(stereo unspecified)", "fluorescence intensity": 2930}, {"smiles": "O=C(COc1ccccc1F)Nc1nc(-c2ccccn2)cs1", "fluorescence intensity": 3790}, {"smiles": "O=[N+]([O-])c1ccc(NCCCN2CCOCC2)c(Cl)c1", "fluorescence intensity": "22800 (active)"}, {"smiles": "Cc1ccccc1-c1ccc(Nc2ccc(C(=O)N3CCOCC3)cc2)nn1", "fluorescence intensity": "16400 (active)"}, {"smiles": "CC(C)(C)NC(=O)CN(Cc1cccs1)C(=O)CNS(=O)(=O)c1ccccc1", "fluorescence intensity": "22000 (active)"}, {"smiles": "NC(=O)Cn1c(=O)oc2ccccc21", "fluorescence intensity": "19700 (active)"}, {"smiles": "COc1ccc(-c2nnc(-c3ccc4ccccc4c3)o2)cc1", "fluorescence intensity": 3860}, {"smiles": "CCOC(=O)c1c(C)n(C)c2ccc(OC)c(NS(=O)(=O)CC)c12", "fluorescence intensity": 2300}, {"smiles": "COC(=O)CNC(=O)c1ccc2c(c1)S(=O)(=O)c1ccccc1C2=O", "fluorescence intensity": 2970}, {"smiles": "CC(=O)Nc1cccc(-c2cc(NC=O)c3ncc(-c4ccc(F)c(Cl)c4)n3c2)c1", "fluorescence intensity": 4090}, {"smiles": "CC(C)CNC(=O)C1(C)CCCN1C(=O)CSc1ccccc1", "note": "(stereo unspecified)", "fluorescence intensity": 3520}, {"smiles": "O=C(O)c1ccc(COCC(F)(F)F)cc1", "fluorescence intensity": "16300 (active)"}, {"smiles": "O=S(=O)(NCc1cccnc1)c1ccc(Br)s1", "fluorescence intensity": "23300 (active)"}, {"smiles": "N#Cc1cccc(NC(=O)c2cc(C3CCCCN3C(=O)CCc3ccccc3)on2)c1", "note": "(stereo unspecified)", "fluorescence intensity": 4290}, {"smiles": "COc1ccc(OCCNS(=O)(=O)Cc2ccccc2)cc1", "fluorescence intensity": 2820}, {"smiles": "Cc1ccc(CC2(C)C(=O)Nc3ccc(OC(F)(F)F)cc32)cc1", "note": "(stereo unspecified)", "fluorescence intensity": 3690}, {"smiles": "CC(OC(=O)CN1C(=O)c2ccccc2C1=O)C(=O)c1ccccc1", "note": "(stereo unspecified)", "fluorescence intensity": 8630}, {"smiles": "Cc1nc2ccc(S(=O)(=O)NCC(=O)NCCN3CCCCC3C)cc2s1", "note": "(stereo unspecified)", "fluorescence intensity": 3450}, {"smiles": "CCS(=O)(=O)Nc1ccc(C2=NN(S(=O)(=O)c3ccc(F)cc3)C(c3ccco3)C2)cc1", "note": "(stereo unspecified)", "fluorescence intensity": "17100 (active)"}, {"smiles": "COc1ccccc1-c1cc(C(=O)N2CCCCC2)no1", "fluorescence intensity": 4320}, {"smiles": "Cc1cccc(N=C2NC(=O)CS2)c1C", "fluorescence intensity": 7480}, {"smiles": "O=C1OC(OC(=O)c2ccccc2Br)C(N2CCOCC2)=C1Cl", "note": "(stereo unspecified)", "fluorescence intensity": 6700}, {"smiles": "Cc1ccc(-c2c[n+](CC(=O)Nc3ccccc3)c3n2CCC3)cc1", "fluorescence intensity": 3860}, {"smiles": "CC(C)CC(=O)N1CCC(O)(CS(=O)(=O)Cc2ccccc2)CC1", "fluorescence intensity": 10100}, {"smiles": "CC(=O)Nc1cccc(Nc2ccc(C#N)cc2)c1", "fluorescence intensity": 6880}, {"smiles": "O=C(CC1NCCNC1=O)Nc1cc(Cl)cc(Cl)c1", "note": "(stereo unspecified)", "fluorescence intensity": 7460}, {"smiles": "O=C(COc1ccc2c3c(c(=O)oc2c1)CCC3)NC1CCCCC1", "fluorescence intensity": 9280}, {"smiles": "Cc1ccc(/C=N/NC(=O)c2sccc2OCc2ccc(F)cc2)cc1", "fluorescence intensity": 3080}, {"smiles": "CC(OC(=O)CN1C(=O)C2CCCCC2C1=O)C(=O)Nc1ncc(Cl)cc1Cl", "note": "(stereo unspecified)", "fluorescence intensity": "23500 (active)"}, {"smiles": "CCOc1ccc(NC(=S)N2CCCCCC2)cc1", "fluorescence intensity": 4120}, {"smiles": "Cc1ccc(NC(=O)COc2ccc(/C=N\\NC(=O)c3cccnc3)cc2)cc1C", "fluorescence intensity": 4500}, {"smiles": "COc1cccc(NC(=O)CCNS(=O)(=O)c2ccc3c(c2)oc(=O)n3C)c1", "fluorescence intensity": 4240}, {"smiles": "O=C1Nc2c(Br)cc(Br)cc2C1(O)N1CCOCC1", "note": "(stereo unspecified)", "fluorescence intensity": 4310}, {"smiles": "NS(=O)(=O)c1ccc(NS(=O)(=O)/C=C/c2ccccc2)cc1", "fluorescence intensity": 7650}, {"smiles": "COc1ccccc1CNC(=O)C1CCN(S(C)(=O)=O)CC1", "fluorescence intensity": 8350}, {"smiles": "COc1ccccc1Nc1ncc(C(C)=O)c(C)n1", "fluorescence intensity": 2840}, {"smiles": "Cc1ccc(S(=O)(=O)N2CCN(C)CC2)cc1", "fluorescence intensity": 4010}, {"smiles": "CN1CCN(S(=O)(=O)c2ccc3[nH]cc(C(=O)O)c(=O)c3c2)CC1", "fluorescence intensity": "21500 (active)"}, {"smiles": "Cc1cccc(CN2CCN(C3CN(Cc4ccccc4)S(=O)(=O)C3)CC2)c1", "note": "(stereo unspecified)", "fluorescence intensity": 5880}, {"smiles": "CCOC(=O)C1=C(CN2CCc3ccccc32)NC(=O)NC1c1ccc(Cl)cc1", "note": "(stereo unspecified)", "fluorescence intensity": "23500 (active)"}, {"smiles": "CCOC(=O)C(Sc1ncc(C#N)c(N)n1)C(C)C", "note": "(stereo unspecified)", "fluorescence intensity": 2490}, {"smiles": "COc1ccc(C(=O)OCC(=O)NC(=O)CCSc2ccccc2)cc1", "fluorescence intensity": 2520}, {"smiles": "CCCOc1ccccc1C1CC(=O)Nc2cc3c(cc21)OCO3", "note": "(stereo unspecified)", "fluorescence intensity": 3540}, {"smiles": "N#Cc1ccccc1S(=O)(=O)N1CCN(Cc2c(O)ccc3ccccc23)CC1", "fluorescence intensity": 2850}, {"smiles": "CCn1c(CC(=O)Nc2ccccc2)nnc1SCC(=O)N1CCOCC1", "fluorescence intensity": 6500}, {"smiles": "Cc1ccc2c(=O)cc(C(=O)NCCc3ccc(S(N)(=O)=O)cc3)oc2c1C", "fluorescence intensity": 3650}, {"smiles": "O=C(Nc1ccccc1)c1ccc2nsnc2c1", "fluorescence intensity": "16300 (active)"}, {"smiles": "COc1ccc(C(=O)NCCc2ccc(S(N)(=O)=O)cc2)cc1OC", "fluorescence intensity": "17500 (active)"}, {"smiles": "CCOc1ccc(CCN2C(=S)N([C@@H](CC(C)C)CN3CCC[C@@H]3CN3C(=S)NC[C@@H]3Cc3ccc(O)cc3)C[C@@H]2Cc2ccc(O)cc2)cc1", "fluorescence intensity": 6230}, {"smiles": "O=C(CSc1nnc(COc2ccc(Cl)cc2)n1Cc1ccco1)N1CCNC1=O", "fluorescence intensity": 5560}, {"smiles": "O=C(Nc1nnc(Cc2ccc(Cl)cc2)s1)c1ccncc1", "fluorescence intensity": 5560}, {"smiles": "Cc1noc(C)c1C(=O)NCCc1ccc(S(N)(=O)=O)cc1", "fluorescence intensity": 4000}, {"smiles": "CC(=O)Nc1c(-c2ccc(C)cc2)nc2ccc(Cl)cn12", "fluorescence intensity": 2860}, {"smiles": "CC(C)(O)C#Cc1ncc(C(F)(F)F)cc1Cl", "fluorescence intensity": 4380}, {"smiles": "COc1ccccc1C1C(C(N)=O)=C(C)Nc2nc(CCCO)nn21", "note": "(stereo unspecified)", "fluorescence intensity": 3450}, {"smiles": "C/C(CCc1ccccc1)=N\\NC(=O)c1ccc(CN2CCOCC2)cc1", "fluorescence intensity": 2210}, {"smiles": "COc1ccc(/C=N/n2nnnc2N)cc1OC", "fluorescence intensity": 4170}, {"smiles": "COc1cc(/C=C/CNC[C@H]2O[C@@H](n3cnc(C(N)=O)n3)[C@H](O)[C@@H]2O)ccc1O", "fluorescence intensity": 3180}, {"smiles": "CCCCn1c(SCC(=O)N2CCOCC2)nc2c1c(=O)n(C)c(=O)n2C", "fluorescence intensity": 5590}, {"smiles": "CCOc1ccc(N(CC(=O)Nc2cccc(OC)c2)S(C)(=O)=O)cc1", "fluorescence intensity": 4460}, {"smiles": "O=C1c2ccccc2-c2ncnc3c(N4CCOCC4)cc(N4CCOCC4)c1c23", "fluorescence intensity": 4380}, {"smiles": "NC(=O)C1CCN(C(=O)COc2ccc3c4c(c(=O)oc3c2)CCC4)CC1", "fluorescence intensity": 5000}, {"smiles": "Cn1c2c(c(=O)n(C)c1=O)C(c1cccc(F)c1)C(C#N)=C(N)O2", "note": "(stereo unspecified)", "fluorescence intensity": 4470}, {"smiles": "COc1ccc(NC(=O)NNC(=O)COc2cc(C)c(Cl)c(C)c2)c(OC)c1", "fluorescence intensity": 4710}, {"smiles": "c1ccc2c(CSCc3nc4ccccc4[nH]3)cccc2c1", "fluorescence intensity": "21700 (active)"}, {"smiles": "CCC(C)[C@H](NC(=O)N1c2ccccc2NC(=O)[C@@H]1C(C)C)C(=O)N[C@@H](Cc1ccccc1)C(=O)O", "note": "(stereo partly specified)", "fluorescence intensity": 3920}, {"smiles": "COc1ccc(N2CCN(C(=O)c3cn(C)c4ccc(S(=O)(=O)N5CCOCC5)cc4c3=O)CC2)cc1", "fluorescence intensity": 5270}, {"smiles": "CCCCn1nnnc1C(c1cc2ccccc2o1)N(C)Cc1ccc(Cl)c(Cl)c1", "note": "(stereo unspecified)", "fluorescence intensity": 5870}, {"smiles": "COC(=O)[C@]12CCCCC=C1N(Cc1ccc(Cl)cc1Cl)C(=O)[C@H](CC(=O)NCc1cccc3ccccc13)C2", "fluorescence intensity": 5890}]}]}
